# Source: PubChem BioAssay
# Results filed as inconclusive are left out. Active and inactive are the calls of the source.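 The calls were made as follows, unless noted: active = normalized viability below 100% at a tested concentration; inactive = the rest.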
# Experiments:
# [1] = viability loss in pontine glioma line – cell-based, SU-DIPG-XVII, MIPE5.0, CellTiter-Glo, qHTS, dose response (AID 1347060; cut-off not given, nearly all actives have AC50 up to about 26 µM;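 as to AC50: cells exposed to compound for 48 hours before viability readout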); details: CellTiter-Glo ATP luminescence
# [2] = viability loss in pontine glioma line – cell-based, SU-DIPG-XIII, MIPE4.0, CellTiter-Glo, qHTS, dose response (AID 1347061; cut-off not given, nearly all actives have AC50 up to about 37 µM;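 also: cells exposed to compound for 48 hours before readout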); details: CellTiter-Glo ATP luminescence
# [3] = viability loss in pontine glioma line – cell-based, JHH-DIPG-1, MIPE4.0, CellTiter-Glo, qHTS, dose response (AID 1347062; cut-off not given, nearly all actives have AC50 up to about 27 µM;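 as to AC50: cells exposed to compound for two days before readout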); details: JHH-DIPG-1 viability, CellTiter-Glo ATP luminescence
# [4] = viability loss in pontine glioma line – cell-based, SU-DIPG-IV, MIPE4.0, CellTiter-Glo, qHTS, dose response (AID 1347063; cut-off not given, nearly all actives have AC50 up to about 30 µM;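 also: compound exposure lasted 48 hours before the viability readout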); details: CellTiter-Glo ATP luminescence
# [5] = viability loss in pontine glioma line – cell-based, SU-DIPG-XIII, MIPE5.0, CellTiter-Glo, qHTS, dose response (AID 1347064; cut-off not given, nearly all actives have AC50 up to about 23 µM;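 as to AC50: cells exposed to compound for 48 hours before the viability read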); details: CellTiter-Glo ATP luminescence
# [6] = viability loss in pontine glioma line – cell-based, SU-DIPG-XXV, MIPE5.0, CellTiter-Glo, qHTS, dose response (AID 1347065; cut-off not given, nearly all actives have AC50 up to about 26 µM;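 also: cells exposed to compound for 48 hours before ATP readout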); details: CellTiter-Glo ATP luminescence
# [7] = viability loss with induced miR-34 in A549 – imaging, A549 dox-inducible miR-34, nuclei and caspase counts, primary screen (AID 1347080;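 active = compounds whose cell count with miR-34 switched on is under 0.7 times the count with it off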); details: A549 miR-34 inducible, Hoechst nuclei count, 48 h
# [8] = compounds altering HSF1 focus formation in cells – imaging, Selleck Cancer Library (AID 1347162; in the data active = plate-normalised HSF1 focus index below about 0.46); details: human cells, HSF1 nuclear foci imaging, at 10 µM; SSMD: measured here: HSF1 foci SSMD mean; cell count: measured here: cell number; plate-normalised HSF1 focus index: stronger effect = lower value
# [9] = MELAS cybrid and Rieske KO viability enhancers – cell-based, MELAS cybrids, Rieske KO mouse fibroblasts, CellTiter-Glo, primary screen (AID 1508586;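 active = mean z-score across replicates of 1.96 or higher in either the MELAS or the Rieske mutant cell line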;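 also: z relative to plate mean and SD of compound and empty wells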); details: low glucose
# [10] = drug combination growth inhibition, ovarian cancer – cell-based, oncology-focused library, rucaparib conditional, profiling panel (AID 1508598); details: patient-derived ovarian cancer cells, CellTiter-Glo viability, 144 h, stronger effect = lower value
# [11] = growth inhibition of DIPG cells – cell-based, MIPE4.0 library, CellTiter-Glo luminescence, qHTS (AID 1347066; cut-off not given, nearly all actives have AC50 up to about 30 µM;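 also: cells exposed to compound for 48 hours before readout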); details: SU-DIPG-VI viability, CellTiter-Glo ATP luminescence
# [12] = JHH-DIPG-1 glioma cell viability, MIPE5.0 library, CellTiter-Glo luminescence, qHTS (AID 1347067; cut-off not given, nearly all actives have AC50 up to about 26 µM;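 also: cells exposed to compound for 48 hours before readout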); details: JHH-DIPG-1 glioma viability, CellTiter-Glo ATP luminescence
# [13] = growth inhibition of DIPG cells – cell-based, MIPE5.0 library, qHTS (AID 1347068; cut-off not given, nearly all actives have IC50 up to about 30 µM); details: SU-DIPG-XXV viability
# [14] = stronger effect = lower value, cell number ratio, induced over uninduced
# [15] = measured here: relative caspase fold change +Dox/-Dox
# [16] = measured here: total cells with miR-34 induction, stronger effect = lower value
# [17] = measured here: total cells without miR-34 induction
# [18] = MELAS cybrid survival, CellTiter-Glo 48 h, stronger effect = higher value
# [19] = Rieske KO mouse fibroblast survival, CellTiter-Glo 72 h
structure (smiles),measurement,setting,value
COC(=O)Nc1ccc(-c2nc(N3CCOCC3)c3cnn(C4CCN(C(=O)OC)CC4)c3n2)cc1,AC50,[1],1860 nM (active)
same,AC50,[2],66.2 nM (active)
same,AC50,[3],187 nM (active)
same,AC50,[4],1320 nM (active)
same,AC50,[5],2630 nM (active)
same,AC50,[6],417 nM (active)
same,fold change,[7]; [14],1.03 (inactive)
same,fold change,[7]; [15],0.692
same,cell count,[7]; [16],2420
same,cell count,[7]; [17],2340
same,SSMD,[8],1.11
same,cell count,[8],6960
same,plate-normalised HSF1 focus index,[8],1.06 (inactive)
same,z-score,[9]; [18],4.37 (active)
same,z-score,[9]; [19],0.522
same,viability,"[10]; at 0.000305 µM, OCI-C5x cells, with rucaparib 10 µM, 100% = cells with rucaparib alone",108% (inactive)
same,viability,"[10]; at 0.000305 µM, OCI-C5x cells, without rucaparib",105% (inactive)
same,viability,"[10]; at 0.000305 µM, OCI-P5x cells, with rucaparib 20 µM, 100% = cells with rucaparib alone",94.1% (active)
same,viability,"[10]; at 0.000305 µM, OCI-P5x cells, without rucaparib",90.5% (active)
same,viability,"[10]; at 0.00122 µM, OCI-C5x cells, with rucaparib 10 µM, 100% = cells with rucaparib alone",127% (inactive)
same,viability,"[10]; at 0.00122 µM, OCI-C5x cells, without rucaparib",108% (inactive)
same,viability,"[10]; at 0.00122 µM, OCI-P5x cells, with rucaparib 20 µM, 100% = cells with rucaparib alone",104% (inactive)
same,viability,"[10]; at 0.00122 µM, OCI-P5x cells, without rucaparib",93.1% (active)
same,viability,"[10]; at 0.00488 µM, OCI-C5x cells, with rucaparib 10 µM, 100% = cells with rucaparib alone",109% (inactive)
same,viability,"[10]; at 0.00488 µM, OCI-C5x cells, without rucaparib",108% (inactive)
same,viability,"[10]; at 0.00488 µM, OCI-P5x cells, with rucaparib 20 µM, 100% = cells with rucaparib alone",101% (inactive)
same,viability,"[10]; at 0.00488 µM, OCI-P5x cells, without rucaparib",102% (inactive)
same,viability,"[10]; at 0.0195 µM, OCI-C5x cells, with rucaparib 10 µM, 100% = cells with rucaparib alone",118% (inactive)
same,viability,"[10]; at 0.0195 µM, OCI-C5x cells, without rucaparib",117% (inactive)
same,viability,"[10]; at 0.0195 µM, OCI-P5x cells, with rucaparib 20 µM, 100% = cells with rucaparib alone",106% (inactive)
same,viability,"[10]; at 0.0195 µM, OCI-P5x cells, without rucaparib",104% (inactive)
same,viability,"[10]; at 0.0781 µM, OCI-C5x cells, with rucaparib 10 µM, 100% = cells with rucaparib alone",115% (inactive)
same,viability,"[10]; at 0.0781 µM, OCI-C5x cells, without rucaparib",112% (inactive)
same,viability,"[10]; at 0.0781 µM, OCI-P5x cells, with rucaparib 20 µM, 100% = cells with rucaparib alone",97% (active)
same,viability,"[10]; at 0.0781 µM, OCI-P5x cells, without rucaparib",101% (inactive)
same,viability,"[10]; at 0.313 µM, OCI-C5x cells, with rucaparib 10 µM, 100% = cells with rucaparib alone",100% (inactive)
same,viability,"[10]; at 0.313 µM, OCI-C5x cells, without rucaparib",114% (inactive)
same,viability,"[10]; at 0.313 µM, OCI-P5x cells, with rucaparib 20 µM, 100% = cells with rucaparib alone",101% (inactive)
same,viability,"[10]; at 0.313 µM, OCI-P5x cells, without rucaparib",106% (inactive)
same,viability,"[10]; at 1.25 µM, OCI-C5x cells, with rucaparib 10 µM, 100% = cells with rucaparib alone",119% (inactive)
same,viability,"[10]; at 1.25 µM, OCI-C5x cells, without rucaparib",116% (inactive)
same,viability,"[10]; at 1.25 µM, OCI-P5x cells, with rucaparib 20 µM, 100% = cells with rucaparib alone",83.4% (active)
same,viability,"[10]; at 1.25 µM, OCI-P5x cells, without rucaparib",103% (inactive)
same,viability,"[10]; at 5 µM, OCI-C5x cells, with rucaparib 10 µM, 100% = cells with rucaparib alone",126% (inactive)
same,viability,"[10]; at 5 µM, OCI-C5x cells, without rucaparib",120% (inactive)
same,viability,"[10]; at 5 µM, OCI-P5x cells, with rucaparib 20 µM, 100% = cells with rucaparib alone",70.5% (active)
same,viability,"[10]; at 5 µM, OCI-P5x cells, without rucaparib",99.3% (active)
c1cc(OCCN2CCCCC2)cc(-c2n[nH]c3ccc(-c4ncn[nH]4)cc23)c1,outcome,[1],inactive
same,outcome,[2],inactive
same,outcome,[3],inactive
same,outcome,[4],inactive
same,outcome,[5],inactive
same,outcome,[11],inactive
same,outcome,[12],inactive
same,outcome,[13],inactive
CCc1c(O)cc(O)c(C(=O)c2ccc(OCCN3CCOCC3)c(OC)c2)c1CC(=O)N(CCOC)CCOC,AC50,[1],235 nM (active)
same,AC50,[2],3320 nM (active)
same,AC50,[3],372 nM (active)
same,AC50,[4],1320 nM (active)
same,AC50,[5],833 nM (active)
same,AC50,[6],742 nM (active)
same,AC50,[12],742 nM (active)
same,outcome,[13],inactive
same,fold change,[7]; [14],1.03 (inactive)
same,fold change,[7]; [15],0.454
same,cell count,[7]; [16],3640
same,cell count,[7]; [17],3520
same,z-score,[9]; [18],-0.316 (inactive)
same,z-score,[9]; [19],0.722
